Source: PubChem (National Center for Advancing Translational Sciences (NCATS))
JMJD2A Tudor inh: inhibitors of human JMJD2A Tudor domain; 390,000 tested, 4.4% active; Potency, µM (series often up to 114 µM), without a hit: at the top dose activity change, negative = inhibition, usual class: inhibitors; O75164; AlphaScreen JMJD2A-Tudor / H3K4me3 peptide binding; note: potency is the fitted concentration of half-maximal effect; % is set by controls: 0 for no effect and ±100 for the full control effect; nearly all actives have a fitted effect of over 50% in size
BAZ2B block: blocks human BAZ2B; AlphaScreen BAZ2B-H3K14Ac peptide displacement; Potency, µM (highest dose often 114 µM), for the others: at the highest dose activity change, negative = inhibition, actives largely listed as inhibitors; 360,000 tested, 4.4% active; AID 504333; note: potency is the fitted concentration of half-maximal effect; % is set by controls: 0 for no effect and ±100 for the full control effect; nearly all actives have a fitted effect of over 60% in size
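AlphaScreen displacement of biotin-H3(5-23)K14Ac peptide (50 nM final) from BAZ2B (50 nM final) in PBS pH 7.4, 0.01% Tween-20; complex preformed 30 min RT, then compounds (top 110 uM) 30 min RT, beads 20 min dark.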
TDP1 inh: blocks human tyrosyl-DNA phosphodiesterase 1; 350,000 tested, 0.28% active; AID 485290; Q9NUW8; Potency, µM (doses to about 130 µM), for inactives: at the top dose activity change, negative = inhibition, hits mostly inhibitors; recombinant TDP1, AlphaScreen DNA substrate cleavage; note: potency is the fitted concentration of half-maximal effect; % is set by controls: 0 for no effect and ±100 for the full control effect; nearly all actives have a fitted effect of over 40% in size
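Steps: enzyme plus compound, 15 min RT; add biotin/phosphotyrosine-FITC oligonucleotide (15 nM final), react 5 min; add donor/acceptor beads (10 ug/ml final), 10 min; read AlphaScreen. Tdp1 at 1 nM final.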
HP1b binding inh: HP1-beta chromodomain-methylated histone interaction inhibition. Potency, µM (titrated, usually from 114 µM), inactives show at the highest dose activity change, negative = inhibition, hits mostly inhibitors. AID 540317. P83916. AlphaScreen HP1-beta / biotin-H3K9me3 peptide binding. 390,000 tested, 0.56% active; note: potency is the fitted concentration of half-maximal effect; nearly all actives have a fitted effect of over 70% in size
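AlphaScreen: HP1-beta (50 nM) preformed 30 min with biotin-H3(1-18)K9me3 peptide (50 nM) in PBS pH 7.4, 0.01% Tween-20. Compound added for 30 min at RT, then streptavidin donor/nickel chelate acceptor beads (10 ug/mL) for 30 min.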
Six1-Eya2 inh: blocks human Six1 binding to Eya2; 360,000 tested, 0.56% active; AID 651725; activity change, % (test concentration not listed); AlphaScreen GST-Six1/His-Eya2 binding, biochemical; active compounds read low; in the data active = activity change below about -65%; inconclusive = mostly about -30% to -63%; note: % is set by controls: 0 for no effect and ±100 for the full control effect
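AlphaScreen luminescence read after one hour at 37 °C in darkness. Pin-transferred compounds met GST-Six1 and His-Eya2 protein (5X stock 250 nM/500 nM) plus glutathione donor and Ni-chelate acceptor beads (5X, 50 ug/mL).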
CtBP-E1A inh: inhibitors of CtBP/E1A interaction; AlphaScreen GST-E1A/His-CtBP binding, 1536-well; active compounds read low; activity change, % (test concentration not listed); 340,000 tested, 0.49% active; in the data active = activity change below about -65%; inconclusive = mostly about -30% to -63%; note: % is set by controls: 0 for no effect and ±100 for the full control effect
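GST-E1A and His-tagged CtBP (125 nM each as 5X stock) were preincubated with pin-transferred compound for 2 h at 37 °C in the dark, then glutathione donor and nickel acceptor beads were added for 1 h before AlphaScreen reading.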
* hit, by the source's call; ? = inconclusive; . = no result given; [ ] = remark or other dose. This is a sample that favours compounds with a hit; in the whole collection about 5.3% have one here. Unless noted, calls come from the whole dose curve; as a rule, active = well fitted inhibition curve with a large enough effect; inconclusive = small, poorly fitted or top-dose-only effect; inactive = no such curve, though single readings can be large or run the other way.

SMILES	JMJD2A Tudor inh	BAZ2B block	TDP1 inh	HP1b binding inh	Six1-Eya2 inh	CtBP-E1A inh
COc1cccc(-c2oc3ccc(C)cc3c(=O)c2O)c1	60%	34%	3%	97%	.	.
Cn1cc(/C=N/NC(=O)c2cc3cc(Br)ccc3o2)c2ccccc21	-9%	3%	.	36%	3	9
O=S(=O)(NNc1ccc(F)cc1F)c1cccc(Cl)c1	10µM*	?	4%	?	7	4
CCCC(O)(CCN1CCCCC1)c1ccc(OCC)cc1 (stereo not drawn)	-23%	6%	0%	.	8	1
COc1ccc(CNC(=O)Cn2c(=O)cc(-c3ccccc3)c3c(C)nn(C)c32)cc1	-17%	-11%	3%	14%	.	.
Cc1ccc(NC(=O)c2ccco2)c(NC(=O)c2ccccc2C)c1	50µM*	-2%	.	32%	-21	0
CCOc1cc(C2C(C(=O)OC)=C(C)NC3=C2C(=O)c2ccccc23)c(Br)cc1O (stereo not drawn)	35µM*	22µM*	8%	?	.	.
Cc1cccc(NC(=O)CN2C(=O)/C(=C3\SC(=S)N(CC4CCCO4)C3=O)c3ccccc32)c1 (stereo not drawn)	-23%	-24%	4%	-3%[57 µM]	2	.
Cc1cccc(-n2ncc(C(=O)NCc3ccc4c(c3)OCO4)c2C2CCN(C(=O)OC(C)(C)C)CC2)c1	-32%	-6%[57.1 µM]	2%	6%	.	.
Cc1c(/C=C(\C#N)C(=O)Nc2cccc(Cl)c2)c2ccccc2n1Cc1ccccc1Cl	-23%	-18%	-1%[12.3 µM]	24%	.	.
CC1Cn2c(nnc2C23CC4CC(CC(C4)C2)C3)S1 (stereo not drawn)	1%	-6%	2%	31%	2	7
COC(=O)C(CCSC)NC(=O)c1cc2c(n(-c3ccc(C)cc3)c1=O)CCCC2=O (stereo not drawn)	-9%	50µM*	0%	27%[57 µM]	-4	0
COc1ccc(C2c3[nH]c4ccccc4c3CCN2C(=O)c2cc3ncccn3n2)c(F)c1 (stereo not drawn)	?	32µM*	10%	2%	16	32
CN(/N=C/c1ccc(-c2ccc([N+](=O)[O-])cc2)o1)c1ccccc1	25µM*	-36%	10%	?	-16	-4
COc1ccccc1Nc1nc2c(S(=O)(=O)c3ccc(C(C)C)cc3)nnn2c2ccsc12	10%	5%	0%	63%	.	.
COC(=O)CCCC(=O)OC	-6%	.	0%	11%	10	-2
Cc1ccc(-c2nnc3ccccc3c2C(=O)Nc2cccc(Cl)c2)cc1	-3%	5%	0%	23%	.	.
O=P1(O)Oc2c(-c3ccccc3)cc3ccccc3c2-c2c(c(-c3ccccc3)cc3ccccc23)O1	.	.	9%	.	.	.
Fc1ccc(COc2cccc3cccnc23)cc1	-8%	1%	-12%	35%	5	22
O=[N+]([O-])c1nn(-c2ccc3c(c2)OCCO3)n(O)c1=Nc1ccccc1	45µM*	40µM*	-2%	-34%	-28	0
Cc1ccc(NC(=O)CCCCCC2NC(=O)NC2C)cc1 (stereo not drawn)	0.35µM*	0.79µM*	14%	1.1µM*	2	7
CCN(CC)CCOc1ccc2c(c1)C(=NO)c1cc(OCCN(CC)CC)ccc1-2	-27%	8%[57.1 µM]	-5%	-7%	-10	2
Nc1nnnn1CC(=O)N/N=C/c1cccs1	-22%	-10%	0%	37%	-1	.
CO[C@@H]1COC(=O)CC=C[C@@H](C)[C@@H]2C=C[C@H](O)[C@@H](COC(=O)[C@H](C)NC(=O)CC=C[C@H]1C)O2	.	.	-2%[21 µM]	.	.	.
CCCc1cc(=O)oc2cc(OCC(=O)Nc3ccc(S(N)(=O)=O)cc3)ccc12	-33%	45µM*	-21%	-1%[57 µM]	2	.
SMILES	JMJD2A Tudor inh	BAZ2B block	TDP1 inh	HP1b binding inh	Six1-Eya2 inh	CtBP-E1A inh
CCN(CC)CCCC(C)n1c(-c2ccccc2)nc2c(NCCO)nc(C)nc21 (stereo not drawn)	.	.	9%	.	.	.
COC(=O)c1ccc(NC(=O)CSc2nn3c(=O)c(C)nnc3s2)cc1	?	0%	3%	79%	-67*	-93*
C(=C\c1ccccc1)/C=N/N1CCN(Cc2ccccc2)CC1	50µM*	35µM*	6%	?	?	?
O=C(Nc1ccccn1)C(=O)Nc1ccccn1	-7%	-7%	5%	30%	4	3
COc1cc(/C=N/N(C)c2ccccc2)ccc1O	56µM*	45µM*	5%	?	?	?
CCOC(=O)C1CCCN(Cc2ccccc2OCC)C1 (stereo not drawn)	5.6µM*	?	-2%	?	0	3
CN(c1ccccc1)c1ccc(/C=C(\C#N)c2nnc3n2CCCCC3)cc1[N+](=O)[O-]	45µM*	45µM*	11%	?	-12	-4
CN(C(=O)CSc1nnc(COc2ccccc2)o1)c1ccccc1	-25%	79µM*	0%	31%	.	.
COc1ccc(NC(=O)CN2CCN(c3ccc(F)cc3)CC2)cc1	25µM*	-14%	.	-2%	2	-10
Cc1ccc(/C=C/C(=O)N2CCN(S(=O)(=O)c3c(C)c(C)cc(C)c3C)CC2)o1	79µM*	?	6%	?	-18	-3
CC(CCc1ccccc1)NC(=O)Cn1c(=O)nc(-c2ccccc2F)c2cc(Cl)ccc21 (stereo not drawn)	-10%	-10%	6%	35%	.	.
COc1ccccc1N1CCN(C(=O)Cc2cccs2)CC1	-13%	1%	3%	16%	0	0
COc1ccc(C(=O)Nc2ccccc2C(=O)NC(Cc2c[nH]c3ccccc23)C(=O)O)cc1 (stereo not drawn)	-14%[11.4 µM]	79µM*	8%	-19%	-4	.
CC(=O)c1ccc(C(=O)N2CCc3c([nH]c4ccccc34)C2c2ccccn2)s1 (stereo not drawn)	?	35µM*	0%	3%	-10	-3
CCN(C(=O)CSc1nc2ccccc2n1CC(=O)Nc1ccccc1C)c1ccccc1	-24%	?	6%	13%	.	.
CCc1ccc(NC(=O)c2sc3nc(C)c(C(=O)Nc4ccc(C)cc4C)c(-c4ccco4)c3c2N)cc1	-19%	-13%	3%	2%	.	.
NS(=O)(=O)c1ccc(CCNC(=O)c2ccc3nccnc3c2)cc1	40µM*	.	7.9µM*	71µM*	?	-22
Cc1c2cnn(-c3ccccc3)c(=O)c2c(C)n1C(C)C(=O)Nc1ccccc1C(F)(F)F (stereo not drawn)	-20%	-31%	8%	24%	.	.
CCn1c(CNc2cccc(C(F)(F)F)c2)n[nH]c1=S	50µM*	-11%	-10%	22%	1	6
CC(C)N1C(=O)CC2(CC[N+](C)(CCOC(=O)C(c3ccccc3)c3ccccc3)CC2)C1=O (stereo not drawn)	-7%	45µM*	0%	26%	10	6
Cc1ccc(S(=O)(=O)c2[nH]c(-c3ccccc3)nc2SCC(N)=O)cc1	-21%	-34%	7%	23%	.	.
CCN1c2ccccc2-c2nc(SCC(=O)NCc3ccccc3)ncc2S1(=O)=O	-1%	0%	-3%	29%	.	.
